Assay results: the supplement of paper PMC12297408
Structures can show the parent of a compound that is named as a salt. The campaign covered roughly 1,300 compounds. About 40 (3%) showed activity. The list comes from a sample in which actives are over-represented; it also holds similar structures and randomly drawn compounds. A number with no mark means an inactive call.

System: Plasmodium falciparum NF54/iGP1_RE9H ulg8 stage V gametocytes
Test: gametocyte viability (luciferase signal relative to DMSO control) (% of DMSO control); higher = less gametocytocidal activity, active = 50 or less
Conditions: exposure time: 72 h
Summary of the method: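 NF54/iGP1_RE9Hulg8 stage V gametocytes (day 12; ~2.5% gametocytemia, 3% hematocrit) were incubated with compounds at 10 µM or 1 µM final, in one well each, for 72 h at 37 °C in medium with 0.5% Albumax II. Luminescence after D-luciferin addition was read on an IVIS Lumina II. Viability refers to the mean of plate DMSO vehicle wells.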

Row | SMILES | gametocyte viability (concentration: 1 µM) | gametocyte viability (concentration: 10 µM)
1 | Fc1ccc(C(c2ccc(F)cc2)N2CCN(C/C=C/c3ccccc3)CC2)cc1 [Flunarizine dihydrochloride] | 81.5 | 95.1
2 | CCCc1nc(C)c2c(=O)nc(-c3cc(S(=O)(=O)N4CCN(CC)CC4)ccc3OCC)[nH]n12 [Vardenafil] | 70.1 | 43.9 (active)
3 | CN1CCN(CCCN2c3ccccc3Sc3ccc(S(=O)(=O)N(C)C)cc32)CC1 [Thioproperazine dimesylate] | 81.7 | 52.8
4 | CC(C)(Oc1ccc(CCNC(=O)c2ccc(Cl)cc2)cc1)C(=O)O [Bezafibrate] | 98.6 | 97
5 | CN(Cc1cnc2nc(N)nc(N)c2n1)c1ccc(C(=O)N[C@@H](CCC(=O)O)C(=O)O)cc1 [Methotrexate] | 91.4 | 87.9
6 | S=c1[nH]cnc2nc[nH]c12 [Mercaptopurine] | 82.1 | 84.9
7 | C[N+]1(C)CCC(=C(c2ccccc2)c2ccccc2)CC1 [Diphemanil methylsulfate] | 87 | 83
8 | COc1cc(NC(C)CCCN)c2ncccc2c1 (configuration not stated) [Primaquine diphosphate] | 83.1 | 35.1 (active)
9 | Clc1ccccc1CN1CCc2sccc2C1 [Ticlopidine hydrochloride] | 96 | 93.2
10 | CN(Cc1cnc2nc(N)nc(N)c2n1)c1ccc(C(=O)N[C@@H](CCC(=O)O)C(=O)O)cc1 (racemic) [Amethopterin (R,S)] | 80.3 | 83.6
11 | Nc1ccccc1S(N)(=O)=O [2-Aminobenzenesulfonamide] | 98 | 95.8
12 | CN(C)CCCN1c2ccccc2Sc2ccc(C(F)(F)F)cc21 [Triflupromazine hydrochloride] | 83.7 | 81.5
13 | Nc1ccc(/N=N/c2ccccc2)c(N)n1 [Phenazopyridine hydrochloride] | 88.3 | 48.1 (active)
14 | CCCCCCNC(=O)n1cc(F)c(=O)[nH]c1=O [Carmofur] | 80.2 | 76.4
15 | COc1ccc2[nH]c([S+]([O-])Cc3ncc(C)c(OC)c3C)nc2n1 (configuration not stated) [Tenatoprazole] | 90.8 | 79.8
16 | CCOC(=O)NNc1nncc2ccccc12 [Todralazine hydrochloride] | 86.1 | 76.5
17 | CCC1=C(C)CN(C(=O)NCCc2ccc(S(=O)(=O)NC(=O)N[C@H]3CC[C@H](C)CC3)cc2)C1=O [Glimepiride] | 97.7 | 101
18 | C[C@]12CC[C@@H]3c4ccc(O)cc4CC[C@H]3[C@@H]1C[C@@H](O)[C@@H]2O [Estriol] | 94.6 | 92.2

Row | SMILES | gametocyte viability (concentration: 1 µM) | gametocyte viability (concentration: 10 µM)
19 | CCN[C@H]1C[C@H](C)S(=O)(=O)c2sc(S(N)(=O)=O)cc21 [Dorzolamide hydrochloride] | 80.2 | 87.2
20 | CC#C[C@]1(O)CC[C@H]2[C@@H]3CCC4=CC(=O)CCC4=C3[C@@H](c3ccc(N(C)C)cc3)C[C@@]21C [Mifepristone] | 83.1 | 83.2
21 | C[C@]12CC[C@@H]3c4ccc(O)cc4CC[C@H]3[C@@H]1CC[C@@H]2O [Estradiol-17 beta] | 69.7 | 41.9 (active)
22 | CCc1ccc(CCOc2ccc(CC3SC(=O)NC3=O)cc2)nc1 (configuration not stated) [Pioglitazone] | 86 | 88.2
23 | NNC(=O)c1ccncc1 [Isoniazid] | 80.8 | 83.4
24 | CC(C(O)c1ccc(O)cc1)N1CCC(Cc2ccccc2)CC1 (configuration not stated) [Ifenprodil tartrate] | 81.9 | 79.7
25 | CC(C)c1nc(CN(C)C(=O)N[C@H](C(=O)N[C@@H](Cc2ccccc2)C[C@H](O)[C@H](Cc2ccccc2)NC(=O)OCc2cncs2)C(C)C)cs1 [Ritonavir] | 66.4 | 36.5 (active)
26 | N=C(NCCCCCCNC(=N)NC(=N)Nc1ccc(Cl)cc1)NC(=N)Nc1ccc(Cl)cc1 [Chlorhexidine] | 92.1 | 1.08 (active)
27 | O=C1c2c(O)cccc2Cc2cccc(O)c21 [Anthralin] | 89.3 | 86.9
28 | CCC(C)(C)C(=O)O[C@H]1C[C@@H](C)C=C2C=C[C@H](C)[C@H](CC[C@@H]3C[C@@H](O)CC(=O)O3)[C@H]21 [Simvastatin] | 80.4 | 85.5
29 | CN1C(=O)OC(C)(C)C1=O [Trimethadione] | 82.9 | 88.6
30 | C[N+](C)(CCOc1ccccc1)Cc1ccccc1.O=C([O-])c1cc2ccccc2cc1O [Bephenium hydroxynaphthoate] | 87.3 | 89.9
31 | CC(=O)OCC(=O)[C@@]1(O)CC[C@H]2[C@@H]3CCC4=CC(=O)CC[C@]4(C)[C@@]3(F)[C@@H](O)C[C@@]21C [Fludrocortisone acetate] | 79.5 | 75.8
32 | CCN(CC)CCCC(C)Nc1c2ccc(Cl)cc2nc2ccc(OC)cc12 (stereo not drawn) [Quinacrine dihydrochloride dihydrate] | 113 | 44.5 (active)
33 | Clc1ccc(C(Cn2ccnc2)OCc2c(Cl)cccc2Cl)c(Cl)c1 (configuration not stated) [Isoconazole] | 91.2 | 90.9
34 | C#C[C@]1(O)CC[C@H]2[C@@H]3CCC4=CCCC[C@@H]4[C@H]3CC[C@@]21C [Lynestrenol] | 86 | 89.2
35 | CC(=O)OCC(=O)[C@@]12OC3(CCCC3)O[C@@H]1C[C@H]1[C@@H]3CCC4=CC(=O)C=C[C@]4(C)[C@@]3(F)[C@@H](O)C[C@@]12C [Amcinonide] | 93.1 | 92.1
36 | CC(C)NCC(O)c1ccc(O)c(O)c1 (single isomer, unassigned; (+)) [(+)-Isoproterenol (+)-bitartrate salt] | 100 | 97.8
